Test results reported in PubChem BioAssay (NCATS).
Results filed as inconclusive are left out. Calls of active or inactive are those of the source. Unless noted, calls come from the whole dose curve; as a rule, active = well fitted curve in the direction sought with a large enough effect; inconclusive = small, poorly fitted or top-dose-only effect, or another doubt; inactive = no such curve, though single readings can be large; an effect the other way counts as inactive or inconclusive.

Assays:
[1] = Cell Viability - BJ (AID 421; calls by dose curve;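 note: potency is the fitted concentration of half-maximal effect; cells exposed to compound for 40 hours at 37 °C before readout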); conditions: BJ fibroblast viability, qHTS
Method in brief: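 Normal human BJ foreskin fibroblasts, 1500/well in complete medium, treated 40 hr at 37 °C. Cellular ATP by CellTiter-Glo luminescence; normalized to DMSO and 100 uM tamoxifen, AC50 from Hill fit.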

[2] = Cell Viability - Jurkat (AID 426;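 active = dose-dependent loss of cell ATP signal giving a full or clear fitted curve, ranked by lower potency value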; note: potency is the fitted concentration of half-maximal effect); conditions: qHTS
Method in brief: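 Cytotoxicity was scored as loss of cellular ATP, measured by luciferase-based luminescence, in Jurkat clone E6-1 cells after 40 h compound treatment; tamoxifen and doxorubicin served as positive controls.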

[3] = Cell Viability - Hek293 (AID 427;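 active = compounds whose dose-response curve shows a full or clear partial loss of cell viability, called from curve shape rather than a numeric limit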;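 note: potency is the fitted concentration of half-maximal effect; cells exposed to compound for 40 hours at 37 °C before reading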); conditions: qHTS
Method in brief: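 HEK293 cells in complete medium were exposed to compound for 40 hr at 37 °C, then cellular ATP was read by CellTiter-Glo luminescence. Data were normalized to DMSO (basal) and 100 uM tamoxifen (100% inhibition), and AC50 came from Hill fits.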

[4] = Cell Viability - HepG2 (AID 433; calls by dose curve;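 note: potency is the fitted concentration of half-maximal effect; potency for ATP loss meaning cytotoxicity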); conditions: qHTS
Method in brief: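 Cytotoxicity is scored as loss of intracellular ATP in HepG2 cells exposed to compounds for 40 h. Concentration-response curves, normalized to DMSO and 100 uM tamoxifen, give AC50 values.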

[5] = Cell Viability - MRC5 (AID 434; calls by dose curve;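 note: potency is the fitted concentration of half-maximal effect; potency reflects cytotoxicity seen as loss of intracellular ATP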); conditions: MRC5 lung fibroblast viability, qHTS
Method in brief: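 AC50 values come from Hill-equation fits of intracellular ATP loss, measured by CellTiter-Glo luminescence. Normal lung fibroblasts (MRC5) had 40 hr compound treatment at 37 C, normalized between DMSO and 100 uM tamoxifen.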

[6] = Cell Viability - SK-N-SH (AID 435; calls by dose curve;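 note: potency is the fitted concentration of half-maximal effect; compound exposure lasted 40 h at 37 °C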); conditions: SK-N-SH neuroblastoma cell viability qHTS
Method in brief: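 Cells seeded at 1500 per well and incubated 5 hr at 37 °C. Compound added, then 40 hr at 37 °C. CellTiter-Glo added, 20 min at room temperature, luminescence read.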

[7] = Cell Viability - N2a (AID 540); conditions: N2a mouse neuroblastoma cell viability; activity change, negative = cytotoxicity: at 92.2 µM (top of the series);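 note: plate controls were DMSO alone for no effect and tamoxifen control for full effect; nearly all actives have a fitted effect of over 45% in size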
Method in brief: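 In this qHTS cytotoxicity screen, ATP-dependent luciferase luminescence reports viable N2a cells after a 40 hr compound exposure in complete culture medium. Potencies are AC50 values from standard Hill equation fits.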

[8] = Cell Viability - NIH 3T3 (AID 541); conditions: NIH 3T3 cell viability, qHTS; activity change, negative = cytotoxicity: at 92.2 µM (top of the series);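 note: plate controls were DMSO alone for no effect and tamoxifen positive control for full effect; nearly all actives have a fitted effect of over 25% in size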
Method in brief: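 In this cytotoxicity screen, acute toxicity is scored as an ATP drop measured by CellTiter-Glo in NIH 3T3 fibroblasts following a 40 hr, 37 °C incubation with compound.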

[9] = Cell Viability - HUV-EC-C (AID 542); note: % is set by controls: 0 for no effect and ±100 for the full control effect; nearly all actives have a fitted effect of over 35% in size
Method in brief: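 Concentration-dependent ATP loss in HUV-EC-C cells is the measure. Exposure lasts 40 hr at 37 °C; luminescence follows CellTiter-Glo addition, and Hill fits give AC50.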

[10] = Cell Viability - H-4-II-E (AID 543); note: % is set by controls: 0 for no effect and ±100 for the full control effect; nearly all actives have a fitted effect of over 35% in size
Method in brief: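 AC50 from Hill-modelled qHTS concentration-response curves. H-4-II-E rat hepatoma cells in complete medium, 40 hr exposure at 37 °C, viability by CellTiter-Glo ATP luminescence.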

[11] = Cell Viability - SH-SY5Y (AID 544); conditions: SH-SY5Y neuroblastoma cell viability; viability change, negative = cytotoxic: at 92.2 µM (top of the series); note: nearly all actives have a fitted effect of over 55% in size
Method in brief: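 Quantitative HTS in SH-SY5Y neuroblastoma cells, 40 hr treatment at 37 °C, ATP content by luciferase luminescence; AC50 from Hill fits.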

[12] = Cell Viability - Renal Proximal Tubule (AID 545); conditions: renal proximal tubule cells viability, primary cells of rat origin; activity change, negative = cytotoxicity: at 91.7 µM (top of the series); note: nearly all actives have a fitted effect of over 40% in size
Method in brief: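 Cytotoxicity is scored as a concentration-dependent drop in cellular ATP in primary rat renal proximal tubule cells exposed for 40 hr. AC50 derives from Hill modelling.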

[13] = Cell Viability - Mesenchymal (AID 546); conditions: mesenchymal cells viability, qHTS; activity change, negative = cytotoxicity: at 91.7 µM (top of the series);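 note: cells exposed to compound for 40 hours before reading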
Method in brief: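 CellTiter-Glo luminescence (intracellular ATP, 20 min room temperature) after 40 hr compound exposure at 37 °C of 1000 glomerulus-derived human kidney mesenchymal cells/well; AC50 values obtained by fitting qHTS concentration-response data to the Hill equation.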

[14] = Cellular Toxicity (caspase-3) HepG2 (AID 654);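 note: cells exposed to compound for 16 hours before reading; 0% = DMSO alone and 100% = caspase signal from 100 µM tamoxifen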
Method in brief: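 Concentration-response AC50 values reflect caspase-3/7 induction in HepG2 cells after 16 hours of compound exposure, quantified by luminescence from liberated aminoluciferin and referenced to 100 uM tamoxifen as full stimulation.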

[15] = Cellular Toxicity (caspase-3) Jurkat (AID 655); conditions: Jurkat caspase-3 activation, luminescence; caspase-3 activation: at 92.2 µM (top of the series), DMSO = 0%, tamoxifen = 100%;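 note: cells exposed to compound for 16 h at 37 °C before reading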
Method in brief: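 Caspase 3/7 activation is scored as increased luminescence in Jurkat cells cultured with compound for 16 hours in complete medium. AC50 values come from Hill fits of qHTS concentration-response data normalized to DMSO and 100 uM tamoxifen controls.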

[16] = Cellular Toxicity (caspase-3) HUV-EC-C (AID 656)
Method in brief: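 Read-out: luminescence proportional to caspase 3/7 activity, measured 20 min after adding Caspase-Glo 3/7 reagent. Cells (HUV-EC-C) had received compound for 16 hr at 37°C. Increases relative to DMSO and 100 uM tamoxifen gave concentration-response AC50 values.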

[17] = Cellular Toxicity (caspase-3) SHSY5Y (AID 657)
Method in brief: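 Cells plated and incubated 5 h at 37 °C, dosed over a concentration range, incubated 16 h, then given Caspase-Glo 3/7 reagent for 1 h at room temperature before luminescence reading. Staurosporine (10 uM) defined full stimulation.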

[18] = Cellular Toxicity (caspase-3) BJ (AID 658); conditions: Potency: caspase-3 activation;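 note: 0% = DMSO basal and 100% = 10 µM staurosporine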
Method in brief: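 Caspase-Glo 3/7 luminescence, read 1 hr after reagent at room temperature, in normal BJ fibroblasts exposed 16 hours at 37 °C. AC50 values from Hill-equation concentration-response, scaled between DMSO basal and 10 uM staurosporine as 100%.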

[19] = Cellular Toxicity (caspase-3) MRC-5 (AID 659);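 note: 0% = DMSO basal and 100% = 10 µM staurosporine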
Method in brief: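 Luminescent Caspase-Glo 3/7 read-out (1 h, room temperature) after a 16 h, 37 °C compound exposure of MRC-5 lung fibroblasts at 1500 cells/well. Concentration-response AC50 from Hill equation; 0% DMSO, 100% 10 uM staurosporine.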

[20] = Cellular Toxicity (caspase-3) Mesangial (AID 660); conditions: mesangial cells, normalized: DMSO 0%, 100 µM tamoxifen 100%; at 91.7 µM (top of the series);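 note: cells exposed to compound for 16 h before the caspase read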
Method in brief: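 AC50 values come from Hill-equation fits of caspase 3/7 activation, measured as Caspase-Glo luminescence in human glomerular mesangial cells exposed to compound for 16 h at 37 °C; 100% set by 100 uM tamoxifen.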

[21] = Cellular Toxicity (caspase-3) H-4-II-E (AID 663); conditions: H-4-II-E rat hepatoma; Potency: caspase-3 activation; caspase-3 activation: at 92.2 µM (top of the series), scaled: DMSO 0%, 100 µM tamoxifen 100%;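 note: cells exposed to compound for 16 hr before readout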
Method in brief: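 Caspase 3/7 activation measured by luminescent aminoluciferin substrate cleavage after 16 hr compound treatment of H-4-II-E cells in complete medium. Increase normalized between DMSO (basal) and 100 uM tamoxifen (100%); Hill-equation AC50 from concentration-response.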

[22] = Cellular Toxicity (caspase-3) Hek293 (AID 664); conditions: HEK293 caspase-3 activation, DMSO = 0%, 100 µM tamoxifen = 100%; at 92.2 µM (top of the series);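 note: cells exposed to compound for 16 h at 37 °C before readout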
Method in brief: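 Apoptosis readout: Caspase-Glo 3/7 signal in human HEK293 cells following 16-hour compound incubation. Responses scaled between DMSO baseline and 100 uM tamoxifen.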

[23] = Cellular Toxicity (caspase-3) N2a (AID 665); conditions: Potency: caspase-3 activation;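 note: compound exposure lasted 16 h at 37 °C before readout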
Method in brief: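 Concentration-response qHTS: compound-induced caspase-3/7 luminescence in N2a cells (16 h, 37 °C), relative to DMSO and 10 uM staurosporine controls; AC50 obtained using the standard Hill equation.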

[24] = Cellular Toxicity (caspase-3) NIH 3T3 (AID 666);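 note: 0% = DMSO basal and 100% = 100 µM tamoxifen stimulation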
Method in brief: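 Activity: caspase-3/7 induction, NIH 3T3 cells, 16 hr treatment at 37°C, luminescent Caspase-Glo detection; AC50 via Hill equation.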

[25] = Cellular Toxicity (caspase-3) Renal Proximal Tubule (AID 667);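 note: cells exposed to compound for 16 hours at 37 °C before detection; 0% = DMSO basal and 100% = 10 µM staurosporine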
Method in brief: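 In qHTS format, rat primary proximal tubule cells seeded at 1000 per well are exposed to compounds for 16 hours at 37 °C. An increase in Caspase-Glo 3/7 luminescence indicates caspase activation.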

[26] = Cell Viability - LYMP2-001 (AID 921);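 note: cells exposed to compound for 24 h at 37 °C; 0% = DMSO only and full inhibition = tetraoctylammonium bromide control wells; nearly all actives have a fitted effect of over 70% in size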
Method in brief: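 qHTS, 1536-well; lymphoblastoid cells, 24 hr compound, 37 C; ATP by CellTiter-Glo, 30 min RT; luminescence; Hill-fit AC50.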

[27] = MultiTox-Fluor Cytotoxicity Assay - LYMP1-001 - Dead Cells (AID 946);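 note: 0% = DMSO and 100% = tetraoctylammonium bromide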
Method in brief: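 LYMP1-001 lymphoblastoid cells (2500/well) treated 16 h at 37 C. Dead-cell protease cleavage of bis-AAF-R110 read at Ex/Em 485/520. Normalized to DMSO and 15 uM tetraoctylammonium bromide; AC50 from Hill fits.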

[28] = Cell Viability - LYMP1-002 - Assay at 16 hr (AID 948);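 note: 0% = DMSO alone and full effect = 92 µM tetraoctylammonium bromide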
Method in brief: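 Acute cytotoxicity is scored as a concentration-dependent fall in intracellular ATP in a human lymphoblastoid line (LYMP1-002) after 16 hr compound exposure at 37 C, measured by luciferase luminescence.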

[29] = MultiTox-Fluor Cytotoxicity Assay - LYMP1-002 - Live Cells (AID 955); note: % is set by controls: 0 for no effect and ±100 for the full control effect
Method in brief: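 In this qHTS viability format, lymphoblastoid cells (LYMP1-002, human) received compound for 16 hr at 37 C. Fluorogenic GF-AFC cleavage by viable cells was detected at 405/510 nm after 1 h at room temperature.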

[30] = MultiTox-Fluor Cytotoxicity Assay - LYMP1-002 - Dead Cells (AID 960);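 note: 0% = DMSO and 100% = tetraoctylammonium bromide; nearly all actives have a fitted effect of over 60% in size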
Method in brief: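 Concentration-dependent increases in membrane-leaked protease activity are quantified in LYMP1-002 cells after 16 hr treatment; values are normalized against DMSO and tetraoctylammonium bromide (15 uM) controls and AC50 derived by Hill modeling.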

[31] = MultiTox-Fluor Cytotoxicity Assay - LYMP1-003 - Dead Cells (AID 961);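 note: 0% = DMSO and 100% = tetraoctylammonium bromide; nearly all actives have a fitted effect of over 70% in size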
Method in brief: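 LYMP1-003 human lymphoblastoid cells (2500/well) exposed to compound 16 h at 37 C in complete medium; dead-cell protease read with bis-AAF-R110 fluorescence (Ex/Em 485/520) after 60 min at room temperature. Normalized to DMSO and 15 uM tetraoctylammonium bromide; AC50 from Hill fit.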

O=[N+]([O-])c1cc([N+](=O)[O-])c2ccc(S(=O)(=O)O)cc2c1O
inactive: Potency [1] > 92 µM | Potency [2] > 92 µM | Potency [3] > 92 µM | Potency [4] > 92 µM | Potency [5] > 92 µM | Potency [6] > 92 µM | Potency [7] | Potency [8] | Potency [9] | Potency [10] | Potency [11] | Potency [12] | Potency [13] | Potency [14] | Potency [15] | Potency [16] | Potency [17] | Potency [18] | outcome [19] | caspase-3 activation [20] 1.36% | caspase-3 activation [21] 0.036% | caspase-3 activation [22] 1.41% | Potency [23] | Potency [24] | outcome [25] | Potency [26] | Potency [27] | Potency [28] | Potency [29] | Potency [30] | Potency [31]
